# Measured values taken from PubChem BioAssay (NCATS).
# Values joined by “and” are separate entries in the source; they are usually repeats but may differ in a detail not shown here. Identical values can stand only once. Records with an inconclusive call do not appear. Active and inactive are the calls of the source. Unless noted, calls come from the whole dose curve; as a rule, active = well fitted curve in the direction sought with a large enough effect; inconclusive = small, poorly fitted or top-dose-only effect, or another doubt; inactive = no such curve, though single readings can be large; an effect the other way counts as inactive or inconclusive.
# Experiments:
# [1] = target: Alpha-galactosidase A (Homo sapiens) (UniProt P06280); assay: Counterscreen for Glucocerebrosidase Inhibitors: qHTS Assay for Human alpha-Galactosidase at pH 4.5 (AID 992); note: 0% is about no effect
# Summary of the method: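 Fluorogenic 4-MU alpha-D-galactoside (80 uM) hydrolysis, 2 nM enzyme, pH 4.5 citrate buffer + 0.005% Tween-20; 20 min RT; NaOH/glycine pH 10 stop; Ex365/Em440. Compounds titrated 0.7 nM–77 uM; Hill-equation AC50.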
# [2] = target: Alpha-galactosidase (Coffea arabica) (UniProt Q42656); assay: Counterscreen for Glucocerebrosidase Inhibitors: qHTS Assay for Coffee Bean alpha-Galactosidase at pH 5.9 (AID 998);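 note: plate controls were uninhibited enzyme for no effect and no-enzyme basal signal for full effect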
# Summary of the method: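 Enzyme 2 nM + cpd (0.7 nM–77 uM titration) + 4-MU-alpha-Gal 80 uM, pH 5.9 citrate/Tween-20, RT 20 min, NaOH/glycine stop pH 10, fluor 365/440. Normalized to no-enzyme and full-activity controls; Hill-fit AC50.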
# [3] = Validation of Assay for Modulators of Lamin A Splicing (AID 1459; active = well fitted curve in the direction sought with a large enough effect in the signal ratio; the % refers to the signal ratio;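 note: cells exposed to compound for two days before reading; 0% is about no effect; ratio rise marks activators and ratio drop marks inhibitors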)
# Summary of the method: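 Dual-reporter HeLa S3 line (lamin A-EGFP minigene, DsRed2) treated with compounds 48 hrs, 0.5% DMSO final. Endpoint: EGFP/DsRed2 total intensity ratio from laser-scanning microplate cytometry.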
# [4] = qHTS Assay for Lipid Storage Modulators (AID 1519; calls by dose curve; for activity change, negative = inhibition: % is set by controls: 0 for no effect and ±100 for the full control effect); details: Drosophila S3 cells, BODIPY lipid droplet/cell ratio, laser cytometry, cells loaded with oleic acid
# Summary of the method: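 Cells seeded at 5,000 per well were treated with compounds over a concentration series and loaded with oleic acid (400 uM, as added). Lipid droplet fluorescence (488 nm excitation, 500-530 nm channel) was read by laser-scanning cytometry and normalized to 20 uM Triacsin C.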
# [5] = target: DNA repair nuclease/redox regulator APEX1 (Homo sapiens) (UniProt P27695); assay: qHTS Validation Assay for Inhibitors of the Human Apurinic/apyrimidinic Endonuclease 1 (APE1) (AID 1705;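 note: TAMRA fluorescence gain over two minutes as APE1 cuts a quenched THF abasic duplex; % is set by controls: 0 for no effect and ±100 for the full control effect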)
# Summary of the method: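 Substrate: 50 nM final fluorophore/quencher THF-abasic duplex. Enzyme preincubated with compounds 15 min, RT. Progress derived from fluorescence difference, third minus first kinetic read.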
# [6] = Cell Viability - LYMP2-022 (AID 987);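 note: 0% = DMSO alone and full effect = tetraoctylammonium bromide at 92 µM; nearly all actives have a fitted effect of over 55% in size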
# Summary of the method: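 Cytotoxicity read as decreased cellular ATP (CellTiter-Glo luminescence, 30 min room temperature) after 24 hours compound exposure of 2500 lymphoblastoid LYMP2-022 cells/well at 37 C. Concentration-response data fitted with standard Hill equation for AC50.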
# [7] = Cell Viability - LYMP2-024 (AID 988); note: nearly all actives have a fitted effect of over 60% in size; note: potency is the fitted concentration of half-maximal effect
# Summary of the method: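 Cytotoxicity was taken as a decrease in ATP (CellTiter-Glo luminescence) after 24 hr compound exposure at 37 C of LYMP2-024 lymphoblastoid cells, 2500 cells/well. Concentration-response data were fitted to the Hill equation to give AC50.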
# [8] = Cell Viability - LYMP2-026 (AID 989); note: % is set by controls: 0 for no effect and ±100 for the full control effect; nearly all actives have a fitted effect of over 50% in size
# Summary of the method: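 Cytotoxicity read as ATP-dependent luminescence (CellTiter-Glo, 30 min room temperature) after 24 h compound treatment at 37 C. LYMP2-026 lymphoblastoid line seeded at 2500 cells/well; AC50 derived by standard Hill equation.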
# [9] = Cell Viability - LYMP1-002 - Assay at 24 hr (AID 993); note: potency is the fitted concentration of half-maximal effect
# Summary of the method: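 qHTS cytotoxicity at 24 h: CellTiter-Glo ATP luminescence in lymphoblastoid line LYMP1-002 incubated with compound at 37 °C. Concentration-response modeled with the Hill equation for AC50; tetraoctylammonium bromide served as positive control.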
# [10] = Cell Viability - LYMP1-002 - Assay at 40 hr (AID 994); note: nearly all actives have a fitted effect of over 60% in size; note: potency is the fitted concentration of half-maximal effect
# Summary of the method: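 Cytotoxicity was read as loss of cellular ATP (CellTiter-Glo luminescence) after 40 hr compound exposure at 37 C of 2500 LYMP1-002 lymphoblastoid cells per well. Concentration-response data were fitted with the standard Hill equation to give AC50.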
# [11] = measured here: cell count channel max response
# [12] = measured here: lipid channel max response
# Sequence of Alpha-galactosidase (Coffea arabica) (Q42656 whole entry, looked up): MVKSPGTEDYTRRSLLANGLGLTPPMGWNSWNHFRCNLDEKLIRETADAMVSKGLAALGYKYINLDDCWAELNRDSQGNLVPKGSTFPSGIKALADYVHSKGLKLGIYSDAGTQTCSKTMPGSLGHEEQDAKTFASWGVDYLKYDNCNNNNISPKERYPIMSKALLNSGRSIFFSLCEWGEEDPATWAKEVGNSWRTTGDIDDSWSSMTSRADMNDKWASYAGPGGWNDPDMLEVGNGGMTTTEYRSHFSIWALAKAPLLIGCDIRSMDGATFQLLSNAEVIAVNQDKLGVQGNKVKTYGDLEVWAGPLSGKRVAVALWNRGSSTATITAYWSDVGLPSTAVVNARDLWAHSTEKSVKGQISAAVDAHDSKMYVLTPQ
# Sequence of Alpha-galactosidase A (Homo sapiens) (P06280 whole entry, looked up): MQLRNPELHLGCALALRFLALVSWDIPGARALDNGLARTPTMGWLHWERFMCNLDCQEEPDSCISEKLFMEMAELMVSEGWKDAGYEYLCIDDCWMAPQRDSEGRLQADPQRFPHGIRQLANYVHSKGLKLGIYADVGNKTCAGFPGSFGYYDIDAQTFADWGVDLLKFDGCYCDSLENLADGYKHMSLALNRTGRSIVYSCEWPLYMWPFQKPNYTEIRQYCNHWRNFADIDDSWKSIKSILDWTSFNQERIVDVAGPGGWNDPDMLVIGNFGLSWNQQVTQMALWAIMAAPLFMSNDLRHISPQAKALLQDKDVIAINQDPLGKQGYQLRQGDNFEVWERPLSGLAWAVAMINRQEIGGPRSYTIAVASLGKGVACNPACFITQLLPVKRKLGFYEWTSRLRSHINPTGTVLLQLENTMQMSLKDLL
# Sequence of DNA repair nuclease/redox regulator APEX1 (Homo sapiens) (P27695 whole entry, looked up): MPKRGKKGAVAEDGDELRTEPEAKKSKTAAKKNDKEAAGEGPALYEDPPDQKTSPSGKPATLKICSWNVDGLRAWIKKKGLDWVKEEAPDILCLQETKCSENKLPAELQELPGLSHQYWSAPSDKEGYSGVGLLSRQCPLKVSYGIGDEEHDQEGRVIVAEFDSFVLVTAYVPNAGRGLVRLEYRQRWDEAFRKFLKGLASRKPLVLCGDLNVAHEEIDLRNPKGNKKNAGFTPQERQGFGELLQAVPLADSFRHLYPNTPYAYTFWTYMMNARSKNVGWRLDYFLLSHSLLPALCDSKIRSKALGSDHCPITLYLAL
compound,measurement,setting,value
COc1ccccc1N1CCNCC1,outcome,[1],inactive
same,outcome,[2],inactive
same,outcome,[3],inactive
same,"activity change, negative = inhibition",[4]; at 57.5 µM (top of the series),3.26% (inactive) and 0.382% (inactive)
same,max response,[4]; [11],10.9% and -13.3%
same,max response,[4]; [12],15.1% and -12.9%
same,outcome,[5],inactive
O=[N+]([O-])c1cc([As](=O)(O)O)ccc1O,"activity change, negative = inhibition",[4]; at 25.7 µM (top of the series),0.724% (inactive)
same,"activity change, negative = inhibition",[4]; at 57.5 µM (top of the series),3.89% (inactive)
same,max response,[4]; [11],-1.97% and 10%
same,max response,[4]; [12],0.435% and 19.2%
CCC1(C2=NCCN2)Cc2ccccc2O1 (configuration not stated),"activity change, negative = inhibition",[4]; at 57.5 µM (top of the series),-1.14% (inactive)
same,max response,[4]; [11],-3.38%
same,max response,[4]; [12],-2.07%
same,outcome,[5],inactive
CN(C)CCN(C)CCc1ccc(Cl)c(Cl)c1,"activity change, negative = inhibition",[4]; at 57.5 µM (top of the series),-1.09% (inactive)
same,max response,[4]; [11],4.07%
same,max response,[4]; [12],4.59%
CCC(COC(=O)c1cc(OC)c(OC)c(OC)c1)(c1ccccc1)N(C)C (configuration not stated),"activity change, negative = inhibition",[4]; at 57.5 µM (top of the series),6.16% (inactive)
same,max response,[4]; [11],-7.6%
same,max response,[4]; [12],-1.9%
CCCC(C)(COC(N)=O)COC(=O)NC(C)C (configuration not stated),Potency,[6],inactive
same,Potency,[7],inactive
same,outcome,[8],inactive
same,outcome,[1],inactive
same,Potency,[9],inactive
same,Potency,[10],inactive
same,outcome,[2],inactive
same,"activity change, negative = inhibition",[4]; at 57.5 µM (top of the series),3.44% (inactive) and -3.03% (inactive)
same,max response,[4]; [11],20.3% and 29.2%
same,max response,[4]; [12],29.5% and 22.2%
same,outcome,[5],inactive
CC1=C(/C=C/C(C)=C/C=C/C(C)=C/C(=O)Nc2ccc(O)cc2)C(C)(C)CCC1,outcome,[2],inactive
N[C@@H]1CONC1=O,outcome,[2],inactive
Clc1cccc(N2CCNCC2)c1,outcome,[1],inactive
same,outcome,[2],inactive
same,outcome,[5],inactive
CN1CCN(C2=Nc3cc(Cl)ccc3Nc3ccccc32)CC1,outcome,[2],inactive
same,"activity change, negative = inhibition",[4]; at 25.7 µM (top of the series),0.266% (inactive)
same,max response,[4]; [11],-21%
same,max response,[4]; [12],-18.6%
CC1=NS(=O)(=O)c2cc(Cl)ccc2N1,outcome,[2],inactive
CC(=O)Oc1ccccc1C(=O)Nc1ncc([N+](=O)[O-])s1,Potency,[7],39.8 µM (active)
same,Potency,[9],39.8 µM (active)
same,Potency,[10],39.8 µM (active)
O=c1[nH]c2ccccc2n1C1CCN(CCCC(c2ccc(F)cc2)c2ccc(F)cc2)CC1,outcome,[1],inactive
same,outcome,[2],inactive
